Molecules are shown by their SMILES. This is part of a sample that, as a whole, favours compounds with a hit. Of some 83,000 tested, about 20% had one in any assay.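 Cells were grown in 96-well plates and exposed to the test compound at a single concentration for 48 hours; results are reported as percent growth, with values below 10 considered active.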 A number with no mark means an inactive call. Activity calls are given as the source filed them.

The test system of one test is SN12C renal. The test can be described thus: NCI-60 one-dose screen, 48 h (100 = growth as untreated, 0 = no growth, -100 = all killed). The following applies: 10 µM unless noted.
For the molecule `Nc1nc(-c2cc3c(cc2Cl)NC(=O)/C3=C/c2ccc(Cl)cc2)cs1`, the growth is 48.8%.

Turning to `Cc1cccc(Cc2cnc(NC(=O)CCc3ccc(C)o3)s2)c1`, the growth was 31.1%.

For the molecule `CC(Cl)(CCl)CS(=O)(=O)c1ccc(Cl)cc1` (stereo unspecified), the growth was 105%.

Turning to `COc1ccc(Cl)cc1NC(=O)c1cc2c([nH]1)-c1nc(NC(=O)C(C)(C)C)sc1CC2`, the growth was 38.6%.

As for `CC(C)(c1ccc(OCC(O)CNCc2ccco2)cc1)c1ccc(OCC(O)CNCc2ccco2)cc1` (stereo unspecified), the growth is 87.6%.

Turning to `O=C1CCC(c2c(O)cc(O)c3c(=O)c(O)c(-c4ccc(O)c(O)c4)oc23)N1` (stereo unspecified), the growth was 105%.

As to `COc1ccc(Cn2cc3c(c2-c2cc(OC)c(OC)c(OC)c2)CCc2c(CO)noc2-3)cc1`, the growth is 30.3%.

Regarding `CC(=O)Cc1cccnc1`, the growth was 98.9%.

On to `CC(/C=C/C=C(\C)[C@H](O)[C@H](C)C(=O)O[C@H]1C[C@H](C)C=C2C=C[C@@]3(C)O[C@@H](O)CC(=O)[C@]3(C)[C@H]21)=C\C=C\C(=O)O`, for which the growth is 3.38% (active).

As to `Nc1nc(-c2cc3c(cc2Cl)NC(=O)/C3=C/c2ccccc2)cs1`, the growth was 51.9%.

In the case of `C=CC(=O)NC(=O)Nc1ccccc1Cl`, the growth is 83.5%.

As to `CCOC(=O)c1noc2c1CCc1c-2cn(Cc2ccc(OC)cc2)c1-c1cc(OC)c(OC)c(OC)c1`, the growth is 44.7%.

In the case of `C=C1C(=O)O[C@H]2[C@H]1CC/C(COC(=O)OC/C1=C/CC[C@@]3(C)O[C@H]3[C@H]3OC(=O)[C@@H](CN(C)C)[C@@H]3CC1)=C\CC[C@@]1(C)O[C@@H]21`, the growth is 10.7%.

As to `CC1CCC(C(C)C)C(NN)C1` (stereo unspecified), the growth was 102%.

As for `Cc1cc(SCc2ccc(Cl)cc2Cl)nc(SCc2ccc(Cl)cc2Cl)n1`, the growth is 112%.

Regarding `CCCC(C)(C)COC(=O)c1cccc(N)c1`, the growth was 98.4%.

Regarding `O=C1C(Cl)=C(Nc2cccc3cc4ccccc4nc23)C(=O)c2ccccc21`, the growth is 45.1%.

With `CN(C)CCCOc1c(Br)cc(/C=C/C(=O)N(C)CCc2cc(Br)c(OCCCN(C)C)c(Br)c2)cc1Br`, the growth was 72.8%.

For `Nc1nccc(=S)[nH]1`, the growth is 101%.

For `C=C1C(=O)O[C@H]2[C@H]1CC/C(COC(=O)CCCC(=O)OC/C1=C/CC[C@@]3(C)O[C@H]3[C@H]3OC(=O)C(=C)[C@@H]3CC1)=C\CC[C@@]1(C)O[C@@H]21`, the growth was 15.1%.

As to `O=C(NNC(=O)c1ccc([N+](=O)[O-])cc1)c1ccc([N+](=O)[O-])cc1`, the growth was 112%.

Consider `COc1cc(C(=O)NNC(=O)c2ccccc2C(=O)O)cc(OC)c1OC`, for which the growth is 40.9%.

As to `O=S(c1ccccc1)c1ccc2nnnn2n1` (stereo unspecified), the growth is 101%.

Consider `Cc1ncc(CO)c(C(=O)O)c1O`, for which the growth was 97.6%.

On to `CCOC(=O)c1noc2c1CCc1cn(Cc3cc(OC)cc(OC)c3)cc1-2`, for which the growth is 107%.

`CCCCCC/C=N/Nc1ccc([N+](=O)[O-])cn1`: the growth is 110%.

In the case of `CC[C@@]1(O)C(=O)OCc2c1cc1n(c2=O)Cc2c-1nc1ccccc1c2/C=N/OC(C)(C)C`, the growth was 5.56% (active).

With `CC(=O)Oc1ccc(C(OC(C)=O)OC(C)=O)cc1`, the growth is 102%.

Take `C=C1C(=O)O[C@H]2[C@H]1CC/C(COC(=O)n1ccnc1C)=C\CC[C@@]1(C)O[C@@H]21`: the growth was 103%.

`C=C1C(=O)O[C@H]2[C@H]1CC/C(C(=O)NCCOCCOCC(=O)Nc1ccc(OC)c(C(N)=O)c1O)=C\CC[C@@]1(C)O[C@@H]21`: the growth was 94.3%.

Turning to `Cc1cc(C)c(O)c(C(=O)CC(Br)C(=O)O)c1` (stereo unspecified), the growth is 110%.

On to `COc1ccc(-c2ccc(NC(=O)Nc3cccc(C(F)(F)F)c3)c(C)n2)cc1`, for which the growth was 68%.

Take `COc1ccc(Cn2cc(COc3ccc4c5ccnc(C)c5n(CCCc5ccccc5)c4c3)nn2)cc1`: the growth is 69.1%.

As to `O=S(=O)(O)c1ccc(F)cc1`, the growth is 111%.

Regarding `Cc1nccc2c3ccc(OCc4cn(Cc5ccc(Br)cc5)nn4)cc3n(CCCc3ccccc3)c12`, the growth is 92.1%.

Consider `Cl[C@@H]1CCO[C@H](c2cc3ccccc3c3ccccc23)C1`, for which the growth was 95.4%.

Turning to `Nc1ncnc2c1c(C(F)(F)F)cn2[C@@H]1O[C@H](CO)[C@@H](O)[C@H]1O`, the growth is 15.7%.

With `C#C[C@@]1(O)[C@@H](CO)O[C@@H](n2cc(Br)c3c(Cl)ccnc32)[C@@H]1O`, the growth was 23.7%.

The next test concerns UO-31 renal. Described as above. The following applies: 10 µM unless noted.
For the molecule `Nc1nc(-c2cc3c(cc2Cl)NC(=O)/C3=C/c2ccc(Cl)cc2)cs1`, the growth is 54.3%.

On to `Cc1cccc(Cc2cnc(NC(=O)CCc3ccc(C)o3)s2)c1`, for which the growth was 34%.

`CC(Cl)(CCl)CS(=O)(=O)c1ccc(Cl)cc1` (stereo unspecified): the growth is 92.8%.

As to `COc1ccc(Cl)cc1NC(=O)c1cc2c([nH]1)-c1nc(NC(=O)C(C)(C)C)sc1CC2`, the growth was 58.8%.

Regarding `CC(C)(c1ccc(OCC(O)CNCc2ccco2)cc1)c1ccc(OCC(O)CNCc2ccco2)cc1` (stereo unspecified), the growth is 66.3%.

With `O=C1CCC(c2c(O)cc(O)c3c(=O)c(O)c(-c4ccc(O)c(O)c4)oc23)N1` (stereo unspecified), the growth was 82.6%.

Consider `COc1ccc(Cn2cc3c(c2-c2cc(OC)c(OC)c(OC)c2)CCc2c(CO)noc2-3)cc1`, for which the growth was 30.1%.

For `CC(=O)Cc1cccnc1`, the growth was 89.8%.

Regarding `CC(/C=C/C=C(\C)[C@H](O)[C@H](C)C(=O)O[C@H]1C[C@H](C)C=C2C=C[C@@]3(C)O[C@@H](O)CC(=O)[C@]3(C)[C@H]21)=C\C=C\C(=O)O`, the growth is 18.8%.

For the molecule `Nc1nc(-c2cc3c(cc2Cl)NC(=O)/C3=C/c2ccccc2)cs1`, the growth was 45.6%.

As to `C=CC(=O)NC(=O)Nc1ccccc1Cl`, the growth was 59.8%.

For `CCOC(=O)c1noc2c1CCc1c-2cn(Cc2ccc(OC)cc2)c1-c1cc(OC)c(OC)c(OC)c1`, the growth was 30.9%.

Take `C=C1C(=O)O[C@H]2[C@H]1CC/C(COC(=O)OC/C1=C/CC[C@@]3(C)O[C@H]3[C@H]3OC(=O)[C@@H](CN(C)C)[C@@H]3CC1)=C\CC[C@@]1(C)O[C@@H]21`: the growth was -16.2% (active).

As for `CC1CCC(C(C)C)C(NN)C1` (stereo unspecified), the growth was 88.8%.

On to `Cc1cc(SCc2ccc(Cl)cc2Cl)nc(SCc2ccc(Cl)cc2Cl)n1`, for which the growth is 97.5%.

`CCCC(C)(C)COC(=O)c1cccc(N)c1`: the growth is 69.2%.

Take `O=C1C(Cl)=C(Nc2cccc3cc4ccccc4nc23)C(=O)c2ccccc21`: the growth was 25.7%.

As for `CN(C)CCCOc1c(Br)cc(/C=C/C(=O)N(C)CCc2cc(Br)c(OCCCN(C)C)c(Br)c2)cc1Br`, the growth was 65.7%.

Turning to `Nc1nccc(=S)[nH]1`, the growth is 98.3%.

As for `C=C1C(=O)O[C@H]2[C@H]1CC/C(COC(=O)CCCC(=O)OC/C1=C/CC[C@@]3(C)O[C@H]3[C@H]3OC(=O)C(=C)[C@@H]3CC1)=C\CC[C@@]1(C)O[C@@H]21`, the growth was 13.6%.

With `O=C(NNC(=O)c1ccc([N+](=O)[O-])cc1)c1ccc([N+](=O)[O-])cc1`, the growth was 95.4%.

As to `COc1cc(C(=O)NNC(=O)c2ccccc2C(=O)O)cc(OC)c1OC`, the growth was 49%.

As for `O=S(c1ccccc1)c1ccc2nnnn2n1` (stereo unspecified), the growth was 73.1%.

With `Cc1ncc(CO)c(C(=O)O)c1O`, the growth is 84.8%.

On to `CCOC(=O)c1noc2c1CCc1cn(Cc3cc(OC)cc(OC)c3)cc1-2`, for which the growth was 84%.

As for `CCCCCC/C=N/Nc1ccc([N+](=O)[O-])cn1`, the growth is 84.6%.

As for `CC[C@@]1(O)C(=O)OCc2c1cc1n(c2=O)Cc2c-1nc1ccccc1c2/C=N/OC(C)(C)C`, the growth is -64.8% (active).

Regarding `CC(=O)Oc1ccc(C(OC(C)=O)OC(C)=O)cc1`, the growth was 89.8%.

Regarding `C=C1C(=O)O[C@H]2[C@H]1CC/C(COC(=O)n1ccnc1C)=C\CC[C@@]1(C)O[C@@H]21`, the growth is 83.1%.

Take `C=C1C(=O)O[C@H]2[C@H]1CC/C(C(=O)NCCOCCOCC(=O)Nc1ccc(OC)c(C(N)=O)c1O)=C\CC[C@@]1(C)O[C@@H]21`: the growth was 87.3%.

For `Cc1cc(C)c(O)c(C(=O)CC(Br)C(=O)O)c1` (stereo unspecified), the growth was 77.7%.

Consider `COc1ccc(-c2ccc(NC(=O)Nc3cccc(C(F)(F)F)c3)c(C)n2)cc1`, for which the growth was 55.1%.

Turning to `COc1ccc(Cn2cc(COc3ccc4c5ccnc(C)c5n(CCCc5ccccc5)c4c3)nn2)cc1`, the growth is 70.5%.

For the molecule `O=S(=O)(O)c1ccc(F)cc1`, the growth was 86.4%.

On to `Cc1nccc2c3ccc(OCc4cn(Cc5ccc(Br)cc5)nn4)cc3n(CCCc3ccccc3)c12`, for which the growth was 71.2%.

On to `Cl[C@@H]1CCO[C@H](c2cc3ccccc3c3ccccc23)C1`, for which the growth was 89.2%.

For the molecule `Nc1ncnc2c1c(C(F)(F)F)cn2[C@@H]1O[C@H](CO)[C@@H](O)[C@H]1O`, the growth is 2.15% (active).

Turning to `C#C[C@@]1(O)[C@@H](CO)O[C@@H](n2cc(Br)c3c(Cl)ccnc32)[C@@H]1O`, the growth was 45.2%.

Values taken from PubChem BioAssay (NCI).
